Each structure is given as a SMILES string.

In the assay the target is AMP-activated protein kinase, AMPK (Homo sapiens) (UniProt P54646+O43741+P54619+Q9UGJ0+Q9Y478+Q13131+Q9UGI9). In words: AMP-dependent Kinase enzyme assay. An in vitro enzyme assay that detects ADP turnover that is directly proportional to AMPK activity. This uses naive AMPK that is activated during the assay with MK-8722. The class given is functional. Particulars: 30 µM. Set-up: scale not given: direction of the effect not stated beside the values.
Consider `CC(C)(C)c1n[nH]c(C2CN(C(=O)c3cc(Cl)c[nH]3)CCO2)n1` (stereo not given), for which the Percent Effect was 3.14%.

On to `Cc1nn(CC(C)C)c(N(C)C)c1CNCc1cc2ccccc2[nH]1`, for which the Percent Effect was -5.31%. The figure for `Cc1ccc(CN2C[C@@H]3COC[C@H](NS(C)(=O)=O)[C@@H]3C2)o1` is 3.44%. For the compound `CC(=O)Nc1nc(C2CCN(C(C)=O)CC2)cs1`, the Percent Effect was 6.04%. On to `COCC(=O)N1Cc2cn(C)nc2C(COc2cccnc2)C1` (stereo not given), for which the Percent Effect amounted to 0.672%.

On to `O=C(COCc1nc(-c2ccncc2)no1)N1CCCC1`, for which the Percent Effect is 5.42%. With `CCOC(=O)c1sc(NC(=O)CN(C)S(C)(=O)=O)c(C#N)c1C`, the Percent Effect worked out at 11.5%. With `Cc1ccc([C@]2(O)CC[C@H]3CN(Cc4cc(C)c(O)c(C)c4)C[C@H]32)nc1`, the Percent Effect worked out at 23.7%.

As to `O=C(C1=CCCC1)N1CCO[C@H]2[C@@H](OCC3CC3)CC[C@@H]21`, the Percent Effect is -4.28%. As for `Cc1nc(C)n(CC2CCCN2CC(=O)NCc2ccco2)n1` (stereo not given), the figure is 1.19%; as for `CCOC(=O)NC(C(=O)NCc1ccc(N2CCCCC2)nc1)C(C)C` (stereo not given), -4%; as for `Cc1cc(NC(=O)c2nc(N3CCCC3)ncc2Cl)nc(C(C)C)n1`, -5.04%.

Regarding `CC(C)c1nc(C(=O)N2CCOCC2CC(=O)c2ccco2)c[nH]1` (stereo not given), the Percent Effect worked out at 4.64%. With `OC1CCN(Cc2c(C3CCCNC3)[nH]c3ncccc23)CC1` (stereo not given), the Percent Effect came out at 11.9%. As for `CS(=O)(=O)CCC(=O)Nc1cnn(-c2ccccc2Cl)c1`, the Percent Effect is -8%. Regarding `CC(C)CN1CCN(Cc2nc3ccccc3[nH]2)[C@H]2CS(=O)(=O)C[C@H]21`, the Percent Effect amounted to 1.86%. `O=C(Cn1cnc(NC(=O)CC2CCCC2)n1)NCc1ccccc1`: the Percent Effect was -2.47%. On to `CN(Cc1ccco1)C(=O)[C@H]1CSCN1C(=O)OC(C)(C)C`, for which the Percent Effect was -5.01%. For `O=C1CN(Cc2nnc(-c3ccccc3Br)o2)CCN1`, the Percent Effect was determined as 0.225%. `CC(C)c1nnc2n1CCN(C(=O)CN1CCc3sccc3C1)C2`: the Percent Effect is -8.35%.

For the compound `Cn1nccc1C1CCN(Cc2csc(-c3ncccn3)n2)CC1`, the Percent Effect was -7.27%. On to `COCc1cnc2n1CCN(Cc1cccnc1)C2C` (stereo not given), for which the Percent Effect worked out at 0.686%. As for `Cc1ccccc1CS(=O)(=O)CC(=O)NC1CCCCNC1=O` (stereo not given), the figure is -2.46%; as for `O=C(Nc1cccc(OCc2cccc(F)c2)c1)C1COCCO1` (stereo not given), 0.056%. For `Cn1cnnc1C1CCCN(C(=O)NCc2cc[nH]n2)C1` (stereo not given), the Percent Effect was -12.9%. Regarding `CS(=O)(=O)NC1CCc2c(ccc(=O)n2CC2CC2)C1` (stereo not given), the Percent Effect stood at 7.1%. On to `COc1ccc(Cl)cc1NCC(=O)NCCc1ccccn1`, for which the Percent Effect was -7.1%.

Take `CC(C)n1ccnc1CN1CCCN(C(=O)COC2CCCC2)CC1`: the Percent Effect stood at 6.6%. For the compound `COc1cc(C(=O)N(C2CC2)C2CC(=O)NC2=O)ccc1C` (stereo not given), the Percent Effect stood at 4.42%.

For the compound `O=C(Nc1ccnc(OC2CCOC2)c1)C1CCC1` (stereo not given), the Percent Effect is -0.181%.

As for `Cc1ncccc1Oc1nccnc1C1CCN(C(C)C)CC1`, the Percent Effect was 1.33%. `Cc1cnn(CC2CCCN2C(=O)c2cn(-c3ccccc3)nc2C)c1` (stereo not given): the Percent Effect was -10.7%. In the case of `O=C(Cc1ccccn1)N1CCN(C(=O)c2cccc3[nH]ncc23)CC1`, the Percent Effect came out at 15.9%. Take `Cc1nc2n(n1)CC(NCc1cc(Cl)c3c(c1)OCCCO3)CC2` (stereo not given): the Percent Effect is -7.14%. As for `Cn1cnc2c1CCN(Cc1nc(Cc3ccccc3)no1)C2`, the Percent Effect was -7.72%.

Regarding `Cc1cnc(CN2CCOC(Cn3nc(C)nc3C)C2)cn1` (stereo not given), the Percent Effect is -6.35%.

Regarding `CCN1CCC(c2nc3ccc(NC(C)C)cn3n2)CC1`, the Percent Effect was -138%. As for `NC(=O)N1CCC2(CCN(Cc3cccc(F)c3)CC2)CC1`, the figure is -0.226%.

Turning to `O=C(N[C@@H]1CCNC[C@H]1O)c1ccc(F)c(Cl)c1`, the Percent Effect is 0.871%. For the compound `Cc1cnn(CCCNC(=O)N2CCCCC(N3CCCC3)C2)c1` (stereo not given), the Percent Effect is 0.679%.

Source of the values: ChEMBL document CHEMBL3988442, “University of Dundee, Small-Polar-MMV Screening Library” (2021).
